{
  "source": "PubChem BioAssay AID463173",
  "about": "(ICCB-Longwood Screening Facility, Harvard Medical School, 2010)",
  "note": "Screen size: about 52,000 compounds; about 4,300 (8.3%) were called active. The entries come from a sample that favours actives as a whole. A number with no mark means an inactive call. Cut-off read from the data, not from the text of the source: active = survival mostly below about 52% (no sharp cut-off); inactive = mostly above about 56%.",
  "data": [
    {"tested_on": "DeltatarO mutant", "test": "growth inhibition of S. aureus wild type versus tarO mutant, primary screen, teichoic acid synthesis inhibitors, RN4220, OD600 (AID 463173)", "details": "OD600, 18 h, active compounds read low, screened at 18.75 µg/mL (by protocol)", "values": [
      {"smiles": "CCc1ccc(NC(=O)Cn2nc(C(F)(F)F)c3c2CCCC3)cc1", "survival": "94%"},
      {"smiles": "COc1ccc2oc(=O)c(C(=O)NCc3ccco3)cc2c1", "survival": "100%"},
      {"smiles": "CCOC(=O)N1c2ccccc2Sc2ccccc21", "survival": "98%"},
      {"smiles": "COc1cc(NC(=O)CSc2nc3nc(C)c(Cc4ccccc4)c(C)n3n2)cc(OC)c1", "survival": "112%"},
      {"smiles": "Cc1ccc(C)c(C(=O)COC(=O)CCCC(=O)Nc2cc(C(F)(F)F)ccc2Cl)c1", "survival": "25% (active)"},
      {"smiles": "CCC(=O)N1CCc2cc(Br)cc(S(=O)(=O)N3CCC(C(=O)Nc4cccc(C)c4)CC3)c21", "survival": "80%"},
      {"smiles": "N#CC(C#N)=C(C(C#N)=C1Nc2ccccc2N1)c1ccccc1F", "survival": "59%"},
      {"smiles": "Cc1c(C)n(Cc2ccccc2)c2ccc(C(=O)NC(C)c3ccccc3)cc12", "note": "(stereo unspecified)", "survival": "78%"},
      {"smiles": "CCCCN(CCCC)CCNC(=O)Cn1nc(CC)n2c(cc3sc(C)cc32)c1=O", "survival": "85%"},
      {"smiles": "CCOc1ccc(C(=O)Nc2c(C(=O)c3ccc(OC)cc3)oc3ccccc23)cc1", "survival": "79%"},
      {"smiles": "O=C(Nc1c2c(nn1-c1ccc(Cl)cc1)CS(=O)(=O)C2)c1cccc(F)c1", "survival": "55%"},
      {"smiles": "COc1ccc(S(=O)(=O)Nc2ccc3c(c2)N(C(C)=O)CCC3)cc1F", "survival": "85%"},
      {"smiles": "O=C(CSc1cn(CC(=O)N2CCCCC2)c2ccccc12)Nc1ccccc1F", "survival": "70% (active)"},
      {"smiles": "Cc1cccc(Cn2nnc3c(=O)[nH]c(C4CCN(C(=O)c5ccc(F)cc5)CC4)nc32)c1", "survival": "28% (active)"},
      {"smiles": "CCC1CN(C(=O)NCc2cccc(OC)c2)c2ccccc2O1", "note": "(stereo unspecified)", "survival": "62%"},
      {"smiles": "O=C(Nc1nc2ccccc2n1CCOc1ccccc1Cl)c1ccccc1", "survival": "17% (active)"},
      {"smiles": "CCCOc1cccc(C(=O)N(Cc2ccc(C)o2)C2CCS(=O)(=O)C2)c1", "note": "(stereo unspecified)", "survival": "90%"},
      {"smiles": "CCN(CC)CCNc1nc2c(c(=O)n(C)c(=O)n2C)n1CCc1ccccc1", "survival": "103%"},
      {"smiles": "COc1ccc(OC)c(NC(=O)Cc2c(C(=O)O)[nH]c3ccc(Cl)cc23)c1", "survival": "54%"},
      {"smiles": "O=C(NCC(c1cccnc1)N1CCc2ccccc21)c1ccc(F)c(F)c1", "note": "(stereo unspecified)", "survival": "52%"},
      {"smiles": "N#Cc1ccccc1NC(=O)CC1Nc2ccccc2NC1=O", "note": "(stereo unspecified)", "survival": "98%"},
      {"smiles": "CCN(CC)C(=O)c1sc2c(c1C)c(=O)n(-c1ccccc1)c(=O)n2Cc1cc(=O)n2ccccc2n1", "survival": "47% (active)"},
      {"smiles": "COc1ccc(NC(=O)C(=O)Nc2ccc3nc4n(c(=O)c3c2)CCCCC4)c(OC)c1", "survival": "84%"},
      {"smiles": "COc1ccc(CNC(=O)C2CCC(CNS(=O)(=O)c3ccc4c(c3)CCCC(=O)N4)CC2)cc1", "note": "(stereo unspecified)", "survival": "87%"},
      {"smiles": "C=CCn1c(=O)[nH]c2c1c(=O)n(C)c(=O)n2C", "survival": "80%"},
      {"smiles": "COc1ccc(CCNc2nc(-c3ccc(C)cc3)cc(C(F)F)n2)cc1OC", "survival": "87%"},
      {"smiles": "COc1ccc(NC(=O)c2nn(C)c3c2CS(=O)(=O)c2ccccc2-3)cc1Cl", "survival": "56% (active)"},
      {"smiles": "COc1ccccc1C(=O)Nc1ccc(OCc2cc(=O)n3ccc(C)cc3n2)cc1", "survival": "89%"},
      {"smiles": "CC(=O)c1ccc(NC(=O)CCn2nc(C)c(S(=O)(=O)N3CCC(C)CC3)c2C)cc1", "survival": "-5% (active)"},
      {"smiles": "CCOC(=O)C1CCN(c2nc3c(S(=O)(=O)c4ccccc4)nnn3c3ccc(Cl)cc23)CC1", "survival": "112%"},
      {"smiles": "COC(=O)C1C(=O)C2=C(CC1C)Nc1ccccc1NC2c1cc(F)ccc1F", "note": "(stereo unspecified)", "survival": "82%"},
      {"smiles": "Cc1cccc(C)c1OCc1nc2c3cnn(-c4cccc(F)c4)c3ncn2n1", "survival": "78%"},
      {"smiles": "O=C(CN1CCC(C(=O)c2ccc(F)cc2)CC1)Nc1ccccc1", "survival": "83%"},
      {"smiles": "CCCS(=O)(=O)Nc1cc(-c2cn3ccc(C)cc3n2)ccc1C", "survival": "78%"},
      {"smiles": "COc1ccc(-c2cn3c(n2)sc2cc(C(=O)Nc4cccc(SC)c4)ccc23)cc1", "survival": "59%"},
      {"smiles": "O=C(Nc1ccc2oc(-c3cccnc3)nc2c1)c1ccc(-c2ccc(Cl)cc2)o1", "survival": "73%"},
      {"smiles": "COc1cccc(-c2cc(C(=O)Nc3cccnc3Cl)no2)c1", "survival": "61%"},
      {"smiles": "O=C(Nc1ccc(C(=O)OCc2cc(=O)n3ccsc3n2)cc1)c1cccc(F)c1", "survival": "102%"},
      {"smiles": "COc1ccc(OC)c(CNc2ncc(-c3ccc(Cl)cc3)n2C)c1", "survival": "25% (active)"},
      {"smiles": "COc1ccc(-c2nc3c(c(SCC(=O)Nc4cc(C)cc(C)c4)n2)Cc2c(CO)cnc(C)c2O3)cc1", "survival": "80%"},
      {"smiles": "Cc1ccc2c(CC(=O)Nc3c(C(=O)c4ccc(C)c(F)c4)oc4ccccc34)coc2c1", "survival": "96%"},
      {"smiles": "Cc1ccc(C(=O)CCC(=O)Nc2ccc(C)cc2C)cc1", "survival": "115%"},
      {"smiles": "CCOC(=O)c1cnn(-c2ccc(C(=O)Nc3ccc(OC(F)(F)F)cc3)cc2)c1N", "survival": "124%"},
      {"smiles": "Cc1cccc(C)c1-n1ncc(C(=O)N2CCN(c3ncccn3)CC2)c1C1CCN(C(=O)OC(C)(C)C)CC1", "survival": "95%"},
      {"smiles": "Cn1nnnc1SCCCNCc1cccc(OCc2ccc(Cl)cc2)c1", "survival": "-3% (active)"},
      {"smiles": "CCOc1ccc(-n2c(=O)c3c4c(sc3n(CC(=O)NC(C)CC)c2=O)CCCCC4)cc1", "note": "(stereo unspecified)", "survival": "98%"},
      {"smiles": "O=C(Cn1cnc2c(cnn2-c2ccccc2)c1=O)c1ccccc1", "survival": "55%"},
      {"smiles": "C/C=N/NC(=O)CSc1nc2ccccc2s1", "survival": "96%"},
      {"smiles": "COc1ccc2c(c1)CCc1c(C(=O)Nc3ccc(OC)cc3OC)noc1-2", "survival": "180%"},
      {"smiles": "O=C(NC1CCN(C(=O)Nc2cccc(F)c2)CC1)c1ccco1", "survival": "88%"},
      {"smiles": "COCCCN1C(=O)c2oc3ccccc3c(=O)c2C12C(=O)N(C)c1ccccc12", "note": "(stereo unspecified)", "survival": "64%"},
      {"smiles": "C=CCn1c(NC)nc2c1c(=O)[nH]c(=O)n2C", "survival": "105%"},
      {"smiles": "NS(=O)(=O)c1ccc(Nc2nc3nonc3nc2Nc2ccc(S(N)(=O)=O)cc2)cc1", "survival": "122%"},
      {"smiles": "Cc1ccc(C)c(Nc2nn3c(=O)c4cc5c(cc4nc3s2)OCO5)c1", "survival": "37% (active)"},
      {"smiles": "COCCCNC(=O)CSc1nc2ccccc2c(=O)n1Cc1ccco1", "survival": "83%"},
      {"smiles": "CCOC(=O)c1cnc2ccc(OC(F)(F)F)cc2c1Nc1ccccc1C(=O)O", "survival": "37% (active)"},
      {"smiles": "COc1ccc(Nc2nnc(-c3ccc(C)c(S(N)(=O)=O)c3)c3ccccc23)cc1", "survival": "70%"},
      {"smiles": "Cn1c(=O)n(C)c2cc(N3CCOCC3)c(NC(=O)c3ccccc3Br)cc21", "survival": "82%"},
      {"smiles": "CCOC(=O)c1ccccc1NC(=O)Cn1c(=O)n(-c2ccc(CC)cc2)c(=O)c2c(C)c(C(=O)N(C)C)sc21", "survival": "0% (active)"},
      {"smiles": "CC(C)(C)OC(=O)N1CCC(c2c(C(=O)NCc3cccs3)cnn2-c2ccc(F)cc2F)CC1", "survival": "72%"},
      {"smiles": "Cn1c(=O)c2c(nc(N3CCOCC3)n2Cc2ccccc2Cl)n(C)c1=O", "survival": "46% (active)"},
      {"smiles": "O=C(CSc1nc2nccnc2c(=O)n1CCc1c[nH]c2ccccc12)Nc1ccc(F)cc1", "survival": "29% (active)"},
      {"smiles": "COc1ccccc1NC(=O)Cn1c(=O)n(-c2cccc(Cl)c2)c(=O)c2sc3ccccc3c21", "survival": "103%"},
      {"smiles": "CCN(CC)CCNc1ncnc2c1cnn2-c1cc(Cl)ccc1C", "survival": "77%"},
      {"smiles": "Cc1cc2c(cc3c(SCc4cccc(Cl)c4)nnc(C)n32)o1", "survival": "56%"},
      {"smiles": "CCOc1ccccc1NC(=O)CSc1nc(-c2cccs2)cc(C(F)(F)F)n1", "survival": "69%"},
      {"smiles": "CCc1c(C)[nH][n+]2cnn(Cc3ccc(Cl)cc3)c2c1=O", "survival": "89%"},
      {"smiles": "O=C(Nc1ccc(F)cc1F)c1cc2c(=O)n3ccccc3nc2s1", "survival": "75%"},
      {"smiles": "CCOc1ccccc1NC(=O)Cn1c(=O)n(Cc2ccccc2)c(=O)c2c(C)c(C)sc21", "survival": "66%"},
      {"smiles": "CCN(c1ncnc2c1cnn2-c1cc(Cl)ccc1C)C1CCCCC1", "survival": "73%"},
      {"smiles": "CC(C)c1nc2ccccn2c1NC1CCCCC1", "survival": "102%"},
      {"smiles": "N#Cc1ccc(NC(=O)c2cc(-c3cccc(Cl)c3)on2)cc1", "survival": "71%"},
      {"smiles": "COc1ccc(N(Cc2cc3cccc(C)c3[nH]c2=O)C(=O)c2cccc(Cl)c2)cc1", "survival": "67%"},
      {"smiles": "CCOc1ccc(Cn2nnc(C(=O)Nc3cccc(SC)c3)c2N)cc1", "survival": "30% (active)"},
      {"smiles": "CCC(C)NC(=O)C1CCN(C(=O)c2cc3sccc3n2Cc2ccc(Cl)cc2)CC1", "note": "(stereo unspecified)", "survival": "45% (active)"},
      {"smiles": "O=C(CC(c1cccs1)N1Cc2ccccc2C1=O)Nc1ccc(Cl)cc1", "note": "(stereo unspecified)", "survival": "131%"},
      {"smiles": "Cc1ccc(Cl)cc1NC(=O)Cn1c(=O)c(CNc2ccccc2)cc2cc3c(cc21)OCCO3", "survival": "95%"},
      {"smiles": "CCCCc1ccc(NC(=O)c2ccc3c(c2)CCN3S(=O)(=O)CC)cc1", "survival": "38% (active)"},
      {"smiles": "Cc1cccc(-c2cc(NC(=O)C(C)(C)C)n(-c3ccccc3)n2)c1", "survival": "99%"},
      {"smiles": "O=C(NC12CC3CC(CC(C3)C1)C2)c1cncc(O)c1", "survival": "90%"},
      {"smiles": "COc1ccc(NC(=O)c2c(NC(=O)COc3ccccc3)sc3c2CCC(C(C)(C)C)C3)cc1", "note": "(stereo unspecified)", "survival": "75%"},
      {"smiles": "COc1ccc(-c2csc(-c3c(N)c(C(=O)c4ccc(OC)c(OC)c4)n4ccccc34)n2)cc1", "survival": "75%"},
      {"smiles": "CCOc1ccc(N2CC(NC(=O)c3ccc(Cl)cc3)CC2=O)cc1", "note": "(stereo unspecified)", "survival": "73%"},
      {"smiles": "COc1ccc(CNC(=O)c2cccc(-n3cnc4cccnc43)c2C)cc1", "survival": "90%"},
      {"smiles": "O=C(c1ccc(Cl)cc1)N(Cc1ccco1)Cc1ccco1", "survival": "97%"},
      {"smiles": "O=C(CSc1nnc(-c2cccc(Cl)c2)o1)N1CCc2ccccc21", "survival": "85%"},
      {"smiles": "COc1ccc(-c2csc(N)n2)cc1C", "survival": "97%"},
      {"smiles": "O=C(NCc1cccnc1)c1cn(C2CC2)c2cc(N3CCN(C(=O)c4cccc(Cl)c4)CC3)c(F)cc2c1=O", "survival": "1% (active)"},
      {"smiles": "O=C(O)c1cccc(N=NN2CCOCC2)c1", "survival": "80%"},
      {"smiles": "Cc1ccccc1OCc1cc(=O)n2c(-c3ccccc3)csc2n1", "survival": "69%"},
      {"smiles": "Cc1cc(C)cc(NC(c2nnc(-c3cccc(F)c3)o2)c2ccc(F)cc2Cl)c1", "note": "(stereo unspecified)", "survival": "48%"}
    ]}
  ]
}
